# Test results taken from PubChem BioAssay AID540336 (Broad Institute, 2011).
# Out of some 330,000 compounds screened, about 520 (0.16%) were called active.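 Rule for the calls: active = inhibition of at least 50% in every replicate; inconclusive = best replicate reaches 50% inhibition but some replicates fall short; inactive = the rest.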 The list comes from a sample in which actives are over-represented; it also holds similar structures and randomly drawn compounds.
# Target: Histone acetyltransferase RTT109 (Candida albicans (strain SC5314 / ATCC MYA-2876)) (UniProt Q5AAJ8)
# Sequence (Q5AAJ8 whole entry, looked up): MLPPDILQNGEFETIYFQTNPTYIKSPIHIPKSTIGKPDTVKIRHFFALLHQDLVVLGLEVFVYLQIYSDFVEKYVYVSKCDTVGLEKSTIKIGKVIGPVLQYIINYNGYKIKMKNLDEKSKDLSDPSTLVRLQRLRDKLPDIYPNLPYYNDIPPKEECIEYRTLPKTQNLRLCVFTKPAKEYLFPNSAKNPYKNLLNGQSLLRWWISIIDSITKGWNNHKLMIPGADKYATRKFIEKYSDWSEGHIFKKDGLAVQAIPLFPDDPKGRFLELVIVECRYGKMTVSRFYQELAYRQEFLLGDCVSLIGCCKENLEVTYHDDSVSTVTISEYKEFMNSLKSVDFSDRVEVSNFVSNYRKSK
# Assay: Rtt109-Vps75 histone acetyltransferase blockade – biochemical, ThioGlo CoA-SH fluorescence, plate reader, primary screen (AID 540336)
# Details: purified Rtt109/Vps75, ThioGlo CoA-SH fluorescence, 4 h; at 34.9 µM; active compounds read high
row,Compound,inhibition
1,Cc1ccc2c(O)c(Cc3ccccc3)c(=O)[nH]c2n1,3.15% (inactive)
2,COc1cccc(C=CC(=O)C=CC=Cc2ccccc2)c1,-4.82% (inactive)
3,Cc1cccc(-n2c(SCC(N)=O)nc3c(c2=O)C2(CCCCC2)Cc2ccccc2-3)c1,53.5% (active)
4,CCC(C)C1(C2CCCC2)NC(=O)NC1=O (stereo unspecified),-0.893% (inactive)
5,O=[N+]([O-])c1cc2ccccc2nc1-c1ccccc1,2.85% (inactive)
6,COC(=O)c1c(C)oc2ccc(N(C(=O)Oc3ccccc3)S(=O)(=O)c3ccccc3)cc12,0.88% (inactive)
7,COc1ccc(/C=C2/CCCc3ccccc3C2=O)cc1,-1.83% (inactive)
8,O=[N+]([O-])c1ccc(NS(=O)(=O)c2ccccc2)c(Cl)c1,-7.39% (inactive)
9,CC(C)C[C@H]1CN([C@@H](CC(C)C)CN2CCC[C@@H]2CN2C(=O)C(=O)NC[C@@H]2Cc2ccccc2)C(=O)C(=O)N1CCc1ccccc1,3.1% (inactive)
10,CC(C)(C)C(=O)Nc1cccc(-c2ccc[nH]2)n1,-1.5% (inactive)
11,COc1cc2c(cc1OC)C(Nc1ccc(S(N)(=O)=O)cc1)=NC(C)(C)C2,-0.292% (inactive)
12,COc1ccc(CNC(=O)COC(=O)C2=Cc3ccccc3OC2)cc1,7.22% (inactive)
13,Cc1ccc(Cn2c(C)c3cnn(CC(=O)NCCN4CCOCC4)c(=O)c3c2C)cc1,4.07% (inactive)
14,O=C(CCN1C(=O)/C(=C/c2cccs2)SC1=S)NNC(=O)c1cccc(O)c1,2.35% (inactive)
15,CC(C)c1ccc(C=NNc2ccc([N+](=O)[O-])cn2)cc1,4.1% (inactive)
16,COc1cccc(/C=N/Nc2ccc(S(=O)(=O)Nc3ccccc3C(=O)O)cc2[N+](=O)[O-])c1O,31.2% (inactive)
17,CCCCNC1(C#N)CCN(Cc2ccccc2)CC1,0.637% (inactive)
18,COC(=O)c1c(NC(=O)CSc2nncs2)sc2c1CCCCC2,-2.31% (inactive)
19,CC(C=Cc1ccccc1)=NNS(=O)(=O)c1ccc([N+](=O)[O-])cc1,-0.601% (inactive)
20,CN(C(=O)CN1C(=O)/C(=C/c2ccc(Cl)cc2)SC1=S)C1CCS(=O)(=O)C1 (stereo unspecified),-24.5% (inactive)
21,COc1ccccc1NC(=S)NC(=O)C(C)C,-8.37% (inactive)
22,CCCCN(C(=O)CSCc1ccc(C)cc1)c1c(N)n(Cc2ccccc2)c(=O)[nH]c1=O,-4.15% (inactive)
23,O=C(NC(Cc1ccccc1)C(=O)N1CCCC(C(F)(F)F)C1)c1ccccc1 (stereo unspecified),8.65% (inactive)

row,Compound,inhibition
1,CC(C(=O)Nc1ccc(O)c(C(=O)O)c1)N1C(=O)/C(=C/c2cccs2)SC1=S (stereo unspecified),81.1% (active)
2,COc1cc(OC)c(C(=O)NNC(=O)c2ccc(NS(=O)(=O)c3cccs3)cc2)cc1OC,-0.841% (inactive)
3,COCCN(C(=O)C(C)N1C(=O)c2ccccc2C1=O)c1c(N)n(CC(C)C)c(=O)[nH]c1=O (stereo unspecified),-5.79% (inactive)
4,Oc1cccc(CCc2ccccn2)c1,-14.8% (inactive)
5,COc1ccc(CN2CC(C(=O)NCCN3CCN(c4ccccc4F)CC3)CC2=O)cc1 (stereo unspecified),-11.1% (inactive)
6,COc1cccc2sc(N(CCCN(C)C)C(=O)C(c3ccccc3)c3ccccc3)nc12,-2% (inactive)
7,Cc1ccc(C(=O)CNc2ccc(F)cc2)cc1,-2.53% (inactive)
8,CSCCC(NC(=O)COc1ccccc1)C(=O)OCc1ccc(Cl)cc1 (stereo unspecified),-1.24% (inactive)
9,CCCCC(=O)NC(c1ccc(OC)c(OC)c1)c1ccc2cccnc2c1O (stereo unspecified),-3.23% (inactive)
10,COc1cccc(-c2ccc(C#N)c(SCC(=O)NCCc3ccc(Cl)cc3)n2)c1,58.6% (active)
11,NNc1cccc(C=Cc2ccccc2)cc1=O,9.21% (inactive)
12,Cc1cccc2sc(N(CCCN(C)C)C(=O)CCS(=O)(=O)c3ccccc3)nc12,30.9% (inactive)
13,CN(C)S(=O)(=O)Oc1ccccc1C(=O)Nc1ccccc1Cl,58.3% (active)
14,CNc1nc(=O)n(C2CCCO2)cc1C (stereo unspecified),12.5% (inactive)
15,O=C(Nc1ccccc1)Oc1cccc2cccnc12,1.03% (inactive)
16,CNC(=O)NC(=O)C(C)N1CCN(C/C=C/c2ccccc2)CC1 (stereo unspecified),-0.128% (inactive)
17,COc1ccc(C(=O)N(C)Cc2ccc(OC)c(OC)c2OC)cc1S(=O)(=O)N1CCOCC1,1.9% (inactive)
18,COc1ccc(S(=O)(=O)NC(C)C(=O)Nc2cccc([N+](=O)[O-])c2)cc1 (stereo unspecified),-0.177% (inactive)
19,Cc1cccc(N2CCN(c3ccc(NC(=O)/C=C\C(=O)O)cc3)CC2)c1,3.01% (inactive)
20,Cc1c[n+]([O-])ccc1[N+](=O)[O-],-8.76% (inactive)
21,COc1cc(/C=C/c2ccc(/C=C/c3cc(OC)c(OC)c(OC)c3)cc2)cc(OC)c1OC,1.49% (inactive)
22,COc1ccc(CC(=O)NC(C)c2ccc(Cl)c(Cl)c2)cc1S(=O)(=O)N1CCOCC1 (stereo unspecified),-2.98% (inactive)
23,O=C(Nc1ccccc1Cl)/C(Cl)=C(\Cl)S(=O)c1ccccc1 (stereo unspecified),136% (active)

row,Compound,inhibition
1,COc1cccc(CNC(=O)CCCC(=O)Nc2cccc([N+](=O)[O-])c2)c1,-7.21% (inactive)
2,CN(CCc1ccccc1)C(=O)c1cccc(NC(=O)Cc2cccc(NC(=O)C3CCCN(C(=O)CCc4ccccc4)C3)c2)c1 (stereo unspecified),10.3% (inactive)
3,O=C1NCC(Nc2ccccc2)C(=O)N1 (stereo unspecified),-4.85% (inactive)
4,CCCSc1nc2sc3c(c2c(=O)n1-c1ccc(OC)cc1)CCN(C)C3,0.409% (inactive)
5,CC/C(=C(/c1ccccc1)c1ccc(OCC[N+](C)(C)C)cc1)c1ccccc1,-16.1% (inactive)
6,CN(C)CCNC(=O)c1ccc(Cl)c2cc3ccccc3nc12,0.27% (inactive)
7,O=C(c1cccnc1)N(Cc1ccccc1)C(=O)c1cccnc1,7.15% (inactive)
8,CC(=O)Nc1cccc(-c2csc(Nc3cccc(C)n3)n2)c1,65% (active)
9,O=C(NCCCN1CCN(c2ccccc2F)CC1)C1CCC(=O)N1C1CCCCC1 (stereo unspecified),58.1% (active)
10,CC(C)(C)c1nnc2sc(SCC(O)=C(C#N)c3nc4ccccc4[nH]3)nn2c1=O,-1.69% (inactive)
11,Cc1cccc(-n2c(=O)c3c(C)c(C)sc3n(CC(N)=O)c2=O)c1,-1.94% (inactive)
12,CCn1c(SCC(=O)Nc2ccc(Br)cc2)nc2sc3c(c2c1=O)CCN(C)C3,51.8% (active)
13,CSc1ccc(NC(=O)/C=C/C(=O)O)cc1,63.6% (active)
14,O=C(O)c1ccc(S(=O)(=O)c2ccccc2)s1,-2.02% (inactive)
15,N#Cc1c(NC(=O)C2CC(Cl)=CCC2C(=O)O)sc2c1CCCCC2 (stereo unspecified),-0.566% (inactive)
16,NC(=S)NN=C1CCCC(C(F)(F)F)C1 (stereo unspecified),6.12% (inactive)
17,Cc1ccc(S(=O)(=O)N2CCC(C(=O)N3CCCCCCC3)CC2)cc1,1.29% (inactive)
18,CCc1c(Nc2ccccc2C)nc(N)[nH]c1=O,-5.27% (inactive)
19,O=C(CCC(=O)N1CCN(S(=O)(=O)c2ccc(Cl)cc2)CC1)NCc1cccc(C(F)(F)F)c1,-0.722% (inactive)
20,COc1ccc(CCNC(=O)c2ccc(NC(=O)CC3SC(N4CCCCC4)=NC3=O)cc2)cc1OC (stereo unspecified),9.04% (inactive)
21,Cc1ccc(C(C[N+](=O)[O-])c2c(C)cc3ccccn23)cc1 (stereo unspecified),2.3% (inactive)
22,O=C(NCCCN1CCCCCC1)C1CC(=O)N(C2CCCC2)C1 (stereo unspecified),32.5% (inactive)
23,NC(=O)C1CCN(C(=O)c2cc(S(=O)(=O)N3CCN(c4ccccc4)CC3)ccc2Cl)CC1,-0.602% (inactive)

row,Compound,inhibition
1,CC1=NN(/C(=N\c2nnc(C)s2)Nc2ccccc2)[C@H](c2ccc(C)cc2)S1,-10.9% (inactive)
2,O=C1CC(c2ccccc2)C(c2ccccc2)=NN1 (stereo unspecified),6.56% (inactive)
3,COc1ccc(-n2nc3c(c2NC(=O)c2ccc(N4C(=O)CCC4=O)cc2)CSC3)cc1,57.3% (active)
4,CCOc1cc(C=NNC(=O)CCCC(=O)NN=Cc2ccc(O)c(OCC)c2)ccc1O,3.06% (inactive)
5,O=C(NCC(=O)N1CCCC(C(F)(F)F)C1)c1ccccc1F (stereo unspecified),-12.6% (inactive)
6,COc1cc2c(cc1OC)C1C(=O)c3cc(OS(C)(=O)=O)c(OC)cc3C1N(C)C2=O (stereo unspecified),-1.27% (inactive)
7,CC(=O)Nc1ccc(NC(=O)COc2ccccc2C(=O)Nc2cccc(Cl)c2Cl)cc1,-5.99% (inactive)
8,COc1ccc(Cn2cc(CN3CCS(=O)(=O)N(Cc4ccc(-c5cccc(Cl)c5)cc4)C(C)C3=O)nn2)cc1 (stereo unspecified),11.2% (inactive)
9,CCN(CC)CCOc1ccc2c(c1)C(=NNC(=O)c1ccccn1)c1cc(OCCN(CC)CC)ccc1-2,72.5% (active)
10,O=c1nc(NO)ccn1C1CCCO1 (stereo unspecified),-2.47% (inactive)
11,C=CCNC(=O)C1CC=CCC1C(=O)O (stereo unspecified),-1.04% (inactive)
12,C[C@H](O)[C@@H]1C(=O)N2CCc3ccc(N4CCOCC4)cc3[C@@H]2C[C@@H]1N(C)C(=O)C(C)(C)C,0.072% (inactive)
13,COc1cc(C(=O)N2CCN(S(=O)(=O)c3ccc(C(C)C)cc3)CC2)ccc1OCC(=O)N1CCOCC1,-4.48% (inactive)
14,O=C(Nc1ccccc1Cl)c1ccccc1S(=O)(=O)c1ccccc1[N+](=O)[O-],22.9% (inactive)
15,COc1cccc2sc(N(CCCN(C)C)C(=O)CCS(=O)(=O)c3ccccc3)nc12,83.9% (active)
16,Cc1ccc(S(=O)(=O)c2cc3c(=O)n4cccc(C)c4nc3n(CCc3ccccc3)c2=N)cc1C,0.852% (inactive)
17,CC(C)[C@@H](C(=O)OCC(=O)c1ccc2c(c1)NC(=O)CO2)N1C(=O)c2ccccc2C1=O,2.17% (inactive)
18,CCNC(=S)NCC,3.05% (inactive)
19,Cc1ccc(S(=O)(=O)N2CCN(C(=O)COC(=O)/C=C/c3cccc(Cl)c3)CC2)c(C)c1,5.03% (inactive)
20,COc1ccc(CCNC(=O)CSc2nc(-c3ccc(OC)c(OC)c3)ccc2C#N)cc1,0.0988% (inactive)
21,CC(NC(=O)c1ccccc1)C(=O)OCC(=O)Nc1cccc(S(=O)(=O)N2CCCC2)c1 (stereo unspecified),9.23% (inactive)
22,Cc1ccc(S(=O)(=O)n2oc(=O)c(C3CCCCC3)c2N)cc1,0.705% (inactive)
